Measurements taken from the supplement of paper PMC3334620.
Whole data set: some 33,000 sequences, median “E-score (-0.5 to 0.5)” near -0.012, cut for the highest 2% near 0.27. Only a selection was taken, and the highest values are over-represented in it overall.

molecular target: T1, Vhr1 (UniProt P40522); assay: PBM E-score (8-mer binding enrichment) (E-score (-0.5 to 0.5)); higher = stronger / more preferred TF binding; conditions: protein concentration: 200 nM; construct: GST-full length
T1 sequence: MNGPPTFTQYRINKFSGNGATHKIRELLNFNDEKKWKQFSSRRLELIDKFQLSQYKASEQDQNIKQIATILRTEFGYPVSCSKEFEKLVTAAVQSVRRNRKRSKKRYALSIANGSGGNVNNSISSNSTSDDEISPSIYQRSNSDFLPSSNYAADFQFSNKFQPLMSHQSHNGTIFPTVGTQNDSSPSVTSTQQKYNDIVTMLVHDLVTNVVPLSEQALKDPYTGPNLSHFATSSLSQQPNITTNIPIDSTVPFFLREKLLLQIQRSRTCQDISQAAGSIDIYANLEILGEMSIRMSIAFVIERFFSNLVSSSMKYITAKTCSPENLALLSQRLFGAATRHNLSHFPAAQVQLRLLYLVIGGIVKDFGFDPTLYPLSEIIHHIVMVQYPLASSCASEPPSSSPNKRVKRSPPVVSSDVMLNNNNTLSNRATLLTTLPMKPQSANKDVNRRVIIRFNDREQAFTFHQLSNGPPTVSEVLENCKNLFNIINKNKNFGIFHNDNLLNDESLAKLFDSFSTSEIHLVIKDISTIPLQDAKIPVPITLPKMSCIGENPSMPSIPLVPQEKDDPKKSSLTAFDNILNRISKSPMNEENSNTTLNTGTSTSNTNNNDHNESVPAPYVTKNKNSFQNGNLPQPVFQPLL
Procedure: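 Universal 'all 10-mer' protein binding microarrays (Agilent AMADID 015681) probed with GST-tagged S. cerevisiae TFs (full-length or DBD) made by in vitro transcription/translation (PURExpress), about 100-200 nM. Bound TF was detected with fluorescent anti-GST. Each ungapped 8-mer (which stands for itself and its reverse complement) is scored by the PBM enrichment score (E-score), a modified Wilcoxon-Mann-Whitney statistic from -0.5 to +0.5, computed with the Universal PBM Analysis Suite. Scale: above 0.35 generally sequence-specific binding.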

Row | Sequence | PBM E-score
1 | CAGTCGGC | 0.0497
2 | AGGGAGTA | 0.113
3 | GAATCATA | 0.397
4 | ACACACCG | 0.223
5 | ATCACTGC | 0.289
6 | CCATCTGC | 0.0983
7 | CGAGTCCC | 0.186
8 | GCTCTGCA | -0.201
9 | ACAGAGTG | 0.0123
10 | ATAGGAAG | 0.0182
11 | AGTGAGTG | 0.00138
12 | AAGTTCGG | -0.155
13 | ACGACTGG | 0.0415
14 | TCATGAGA | 0.101
15 | CATATCAA | 0.278
16 | GTAGGTAA | -0.114
17 | GCGACTAA | 0.316
18 | ACCTACGT | -0.0787
19 | ACTCACCA | 0.378
20 | CGTCACCC | -0.047
21 | ATGGTATC | 0.287
22 | ACTCACAG | 0.325
23 | CGGCTAAC | -0.0152
24 | TAGTAATA | 0.191
25 | ACGGTAAT | -0.0641
26 | ATGGTATG | 0.00124

Row | Sequence | PBM E-score
27 | CACCGCCC | 0.293
28 | TCTCAACA | 0.113
29 | GTACACAC | 0.261
30 | CGTGACGC | -0.144
31 | GGTCAGGA | 0.0179
32 | AGACACCG | 0.21
33 | ACACTATC | 0.151
34 | GTTAACGA | -0.043
35 | CCCCGCCA | 0.398
36 | ACAGTGGA | -0.0091
37 | ACTTGCTC | -0.057
38 | TAGTCAGA | 0.258
39 | CAATCAAG | 0.00756
40 | CCATCCTC | 0.0474
41 | ACAGCACG | 0.118
42 | AAAGATTT | -0.134
43 | ACACCCAT | 0.191
44 | AACCAGAC | -0.00075
45 | ATGTAGTC | 0.286
46 | CGCCACGA | -0.0781
47 | CGAGTCAA | 0.278
48 | GAATCAAA | -0.0259
49 | AAATCATT | -0.011
50 | GAGGTTGC | -0.0739
51 | CGATGGGA | -0.0641
52 | AGTAGTCC | 0.0701

Row | Sequence | PBM E-score
53 | GGCGGGCA | 0.198
54 | AGAACGAC | 0.00162
55 | CCGAATCG | 0.101
56 | TCGAGTAA | 0.0538
57 | GCATAACA | -0.116
58 | AGTTTTTC | -0.152
59 | TTTATAAA | -0.0811
60 | CTAAGGAC | -0.0588
61 | TACTAACA | 0.145
62 | CCACACCC | 0.197
63 | AACACACT | 0.205
64 | CCTTCTGA | -0.149
65 | CTGAATCC | 0.224
66 | TCCCGCCA | 0.0546
67 | AGATCTTA | -0.0915
68 | CCTAGTAC | 0.0265
69 | AACGGTTG | 0.038
70 | AGGCTACA | 0.0844
71 | CCACTCGG | -0.147
72 | ACCCCACC | 0.385
73 | CCAATGAC | 0.285
74 | GTGAGCCA | 0.355
75 | ACTCGACG | 0.269
76 | GATTTCCA | 0.0482
77 | ACCTCGAC | -0.00505
78 | AGAGCACG | 0.00968

Row | Sequence | PBM E-score
79 | GATCATAC | 0.114
80 | AATCATAA | 0.131
81 | AATCACGG | 0.259
82 | CTATAGGC | -0.243
83 | AAATCACA | 0.0215
84 | CTGATACA | 0.0817
85 | ATCACACG | 0.102
86 | GGTGTCCA | -0.0191
87 | GTGATTGA | 0.329
88 | CCCATGAC | 0.332
89 | CTCCATCC | -0.162
90 | GACCAGAC | -0.141
91 | CATTCACG | -0.114
92 | GCAAAATA | 0.00706
93 | GCCCATGA | 0.262
94 | ATCAGTCG | 0.23
95 | GAGACTGA | 0.0631
96 | CATTCACA | 0.00907
97 | AACCCACC | 0.313
98 | CGTGACTA | 0.419
99 | CTCCCCGC | 0.325
100 | GAATTAGA | -0.172
101 | ACCATAGG | 0.0531
102 | AATGAGTA | 0.223
103 | CCAGGACA | -0.0732
104 | AATTGTTA | -0.0275

Row | Sequence | PBM E-score
105 | TATAAGCA | 0.00418
106 | AGAGGCTG | -0.116
107 | GCACAAGC | 0.0452
108 | ACTATCTA | 0.184
109 | TAGCGTAA | -0.0878
110 | GGATATGA | 0.289
111 | CGTCTCGC | -0.0775
112 | GTAGTCAA | 0.262
113 | GCGTTAAA | -0.0751
114 | ATGATTAC | 0.391
115 | ACGACTCG | 0.327
116 | CACCCGAC | 0.0689
117 | ATTCAATA | -0.0197
118 | CACGACTC | 0.378
119 | TCTAGTCA | 0.218
120 | CAATTTTC | -0.0832
121 | GTAGTTGA | 0.277
122 | ATAGGCAA | -0.246
123 | ACCCTCCC | 0.307
124 | GAGTCTGC | -0.0315
125 | TAGTGTGA | 0.088
126 | ACCGCCAC | 0.0902
127 | GACTTGAA | -0.152
128 | CCTGACTC | 0.479
129 | AAAAGCGC | -0.137
130 | GAAGATCA | -0.185

Row | Sequence | PBM E-score
131 | CCAGACGC | -0.029
132 | CTACTCCA | -0.0498
133 | AGGATGAT | 0.309
134 | CGTCACGC | -0.208
135 | GATTGACA | 0.0916
136 | CACACAGG | 0.272
137 | CAGTCAGG | 0.175
138 | AAAGGCGT | -0.19
139 | TCAGAACA | 0.00034
140 | GGCCAAAC | -0.155
141 | GAGGTTAC | 0.0302
142 | AGAAGCGC | 0.16
143 | CACGAGTG | -0.0364
144 | CCAATTCC | -0.0792
145 | AACTCCGC | -0.0635
146 | GACTACAC | 0.315
147 | GAGTAACC | 0.106
148 | GCACTCAC | -0.0104
149 | GATTATAC | 0.213
150 | ACCGTTGC | -0.0641
151 | CCCACCCA | 0.263
152 | AAGCTCCG | -0.173
153 | AGAGTCAA | 0.112
154 | GTACATAC | 0.119
155 | GACATCAC | 0.0237
156 | AACTCATA | 0.141

Row | Sequence | PBM E-score
157 | GAGTCGAC | 0.294
158 | GTAACCAA | 0.103
159 | TAAAGGCA | -0.226
160 | CCGGCCGA | 0.031
161 | GAGGTATA | 0.113
162 | GATTCTCA | 0.078
163 | ATAGTCAC | 0.41
164 | ACCCGCGA | 0.144
165 | AATCACGA | 0.159
166 | AGACCTGC | -0.147
167 | CGCCTATA | -0.135
168 | TAGGAAAA | -0.22
169 | AATGACTC | 0.463
170 | GAGTCGGA | 0.416
171 | GGCAAAGA | -0.0131
172 | AGCTAGGA | 0.117
173 | CTGACTTC | 0.195
174 | AACGCTAC | -0.205
175 | ACCGCGCG | 0.336
176 | ACGTTGGA | 0.0766
